Test results as given in PubChem BioAssay AID485314 (National Center for Advancing Translational Sciences (NCATS), 2010).
Where “and” joins values, the source holds several entries; their conditions need not be identical. Equal values may be shown once. Out of some 340,000 compounds screened, about 4,500 (1.3%) were called active. About 5% were inconclusive and are not listed. Calls follow the shape of the dose curve; as a rule, active = well fitted inhibition curve with a large enough effect; inconclusive = small, poorly fitted or top-dose-only effect, or another doubt; inactive = no such curve, though single readings can be large or run the other way. The full list was thinned out, with actives kept by preference. Where a structure was tested more than once in an assay, its records may differ in their call.

These molecules were tested against DNA polymerase beta (Homo sapiens) (UniProt P06746) (assay: qHTS Assay for Inhibitors of DNA Polymerase Beta). Conditions: Pol beta primer extension/strand displacement, fluorescence kinetic; series mostly up to 114 µM.
In short: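 10 nM enzyme + cpd, 15 min RT; start with substrate 50 nM final; read 0 min and after 10 min RT. Corrected, normalized data; 4-parameter Hill curve fit.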
Potency is read from the fitted curve at half-maximal effect.

Potency, inactive and 25.1 µM (active):
CO/N=C(\C(=O)N[C@@H]1C(=O)N2C(C(=O)O)=C(COC(C)=O)CS[C@H]12)c1csc(N)n1 (stereo in doubt)

Potency, active:
O=C(COC(=O)c1cnc(Cl)c(Cl)c1)NCc1ccco1 25.1 µM
Cc1ccc(/C=N/NC(=O)CSc2nc3ccccc3o2)cc1 44.7 µM
CC(C)(C)C1C/C(=C/c2ccco2)C(=O)/C(=C/c2ccco2)C1 (stereo unspecified) 10 µM
O=C(Nc1ccccc1)c1nnsc1S(=O)(=O)c1ccc(Cl)cc1 44.7 µM
O=C(Cc1ccc(S(=O)(=O)N2CCOCC2)s1)NCCC(c1ccccc1)c1ccccc1 22.4 µM
O=C1CSC(=S)N1/N=C/c1ccc(O)c([N+](=O)[O-])c1 17.8 µM
O=C(CN1CCN(S(=O)(=O)c2cc(Cl)ccc2Cl)CC1)c1ccc(O)c(O)c1 3.16 µM
Cc1cccc(NC(=O)C2CC(=O)OC23CCCC3)c1 (stereo unspecified) 28.2 µM
Cn1c(NN)nc2sc3c(c2c1=O)CCC3 89.1 µM
COc1ccc(/C=C/C(=O)c2cc(Br)ccc(=O)c2O)cc1 50.1 µM
Cc1ccc(-c2cc(C(=O)N/N=C/C=C/c3ccccc3)n[nH]2)o1 17.8 µM
Cc1c(CC(=O)N2CCN(C(=O)C3COc4ccccc4O3)CC2)c(=O)oc2c(O)c(O)ccc12 (stereo unspecified) 0.794 µM
COc1ccc(CNC(=O)c2nnn(CC(=O)Nc3cc(C)cc(C)c3)c2N)cc1 10 µM
O=C(O)CCC(=O)N(Cc1cccs1)Cc1cccs1 44.7 µM
COc1ccc(N2CCN(S(=O)(=O)c3ccc(-c4coc(C)n4)cc3)CC2)cc1 31.6 µM
CCOc1ccc(-n2c(SCC(=O)NCc3ccccc3)nc3n[nH]c(C)c3c2=N)cc1 25.1 µM

Potency, inactive:
COc1ccc(-c2nc3ccc(C(=O)NCc4ccc(C)cc4)cc3nc2-c2ccc(OC)cc2)cc1
O=[N+]([O-])c1ccc(N2CCSCC2)cc1O
COc1ccc(C2Sc3ccccc3NC3=C2C(=O)c2ccccc23)c(OC)c1OC (stereo unspecified)
CSc1ccc(CCNC(=O)c2cnn(-c3ccccc3)c2-n2cccc2)cc1
COc1ccc(C(=O)NCC(c2ccc(N(C)C)cc2)N2CCc3ccccc32)c(OC)c1 (stereo unspecified)
COC(=O)c1ccccc1NS(=O)(=O)c1ccc2c(c1)CCCN2C(C)=O
COc1ccc(C)cc1NC(=O)CCc1c(C)nn(-c2ccc(N3CCOCC3)nn2)c1C
COCCN1C=C2C(=O)C(C)(OC(=O)C3CCCC3)C(=O)C=C2C=C1c1ccsc1 (stereo unspecified)
COc1cc(-c2noc(-c3ccc(N4CCCC4)c([N+](=O)[O-])c3)n2)cc(OC)c1OC
Cc1nnc(SCC(=O)NC2CCCC2)s1
COc1cccc(/C=N/Nc2ccc(Cl)nn2)c1
Cc1nn(-c2ccc(N3CCCCC3)nn2)c(C)c1CCC(=O)NCc1ccccc1F
Cc1cccc(CCNC(=O)c2ccc3c(c2)nc2n3CCC(C)C2)c1 (stereo unspecified)
Cc1ccc(C)c(NC(=O)CSC2=Nc3ccccc3N=C(c3ccc(F)cc3)C2)c1
CCN(C(=O)CSc1nnc(C)n2c1cc1occc12)c1ccccc1
Cc1ccc(-n2ncc3c(NCCCn4ccnc4)ncnc32)cc1Cl
Cc1ccc(OCCn2c(CNc3ccccc3C)nc3ccccc32)cc1
Cc1ccc(Cn2c(CNC(=O)Cc3cccc(C)c3)nc3cccnc32)cc1
CCOC(=O)c1ccc(NC(=O)c2c(NCc3cccs3)sc3c2CCCC3)cc1
COc1ccccc1NC(=O)C1=C(C)Nc2nc(SCC(=O)c3ccc(C)cc3)nn2C1c1ccccc1C (stereo unspecified)
CCOC(=O)c1c(C)oc2ccc(N(C(=O)c3ccncc3)S(=O)(=O)c3ccc(CC)cc3)cc12
COc1ccccc1CNC(=O)C(=O)NCC(c1cccs1)S(=O)(=O)c1cccs1 (stereo unspecified)
CCOc1ccc(C(=O)/C=C/c2cn(CC(O)CN3CCCCCC3)c3ccccc23)cc1 (stereo unspecified)
Cc1ccc(N2CC(C(=O)Nc3ccc(S(=O)(=O)N4CCCC4)cc3)CC2=O)cc1C (stereo unspecified)
O=C(NC1CCCCC1)C1CCCN(S(=O)(=O)c2cccs2)C1 (stereo unspecified)
COc1ccc(-c2nc(Cn3c(=O)cc(C)c4c(C)nn(-c5ccccc5)c43)c(C)o2)c(OC)c1
O=C(c1cnn(-c2ccc(F)cc2)c1-n1cccc1)N1CCN(c2ccc(F)cc2)CC1
Cc1cccc(-n2ccnc2SCC(=O)Nc2cc(C(F)(F)F)ccc2Cl)c1
Cc1cc(C)cc(NS(=O)(=O)c2ccc3[nH]cc(C(=O)N4CCCCC4)c(=O)c3c2)c1
CSc1cccc(NC(=O)CN2C(=O)CCc3cc(S(=O)(=O)N4CCCCC4)ccc32)c1
Cc1ccccc1CNC(=O)c1cccc(NC(=O)c2nsc3ccccc23)c1
Clc1cccc(-n2ncc3c(NCCc4ccccc4)ncnc32)c1
COc1cccc(Cn2c(SCc3ccc(C(=O)N4CCCCC4)cc3)nc3ccncc32)c1
COc1ccc(/C=N/NC(=O)c2ccc3c(c2)OCCO3)c(OC)c1
Cc1c(CCC(=O)O)c(=O)oc2cc(OCc3ccc(Br)cc3)ccc12
Cc1ccc2onc(CC(=O)N3CCN(c4ccc(Cl)cc4)CC3)c2c1
O=c1oc(-c2ccco2)nc2sc3c(c12)CCCCC3
Cc1ccc(OCCCC(=O)Nc2ccc(S(=O)(=O)Nc3cc(C)nc(C)n3)cc2)cc1
C=CC1C(OC2OC(CO)C(O)C(O)C2O)OC=C(C(=O)OC)C1CC1CC(=O)CC(CC(=O)CCc2ccc(O)cc2)O1 (stereo unspecified)
CCCCNC(=O)CSc1nc2n[nH]c(C)c2c(=N)n1-c1cccc(Cl)c1C
O=C(NCc1ccccc1Cl)c1cccn1-c1nnc(N2CCCCC2)s1
COc1ccccc1OCCOc1ccc(/C=C2\C(=N)N3N=C(C)SC3=NC2=O)cc1
COc1ccc(Cl)cc1S(=O)(=O)N1CCN(CC(=O)C(C)(C)C)CC1
O=C(Cn1cc(SCc2ccccc2)c2ccccc21)N1CCCCC1
CC(=O)c1ccc(NC(=O)CCc2nc(-c3ccc(C)cc3)no2)cc1
COc1cc(/C=N/NC(=O)c2cc(C)n(-c3ccc(F)cc3)c2C)cc(OC)c1O
COc1cccc(NC(=O)CSc2cc(=O)n(C)c3ccc(Cl)cc23)c1
COc1ccc(S(=O)(=O)NCC(c2ccc(N(C)C)cc2)N2CCCC2)cc1 (stereo unspecified)
O=C(OCN1C(=O)c2ccccc2C1=O)/C(=C\c1ccco1)NC(=O)c1ccccc1
Cc1ccc(Cc2nc3ccccc3nc2SCC(=O)Nc2cccc(C(F)(F)F)c2)cc1
CCC(C)(C)n1nnnc1C(c1ccc(OC)c(OC)c1)N1CCN(C(=O)c2ccco2)CC1 (stereo unspecified)
CC1(C)Cc2c(C#N)c(SCc3nc4ccccc4[nH]3)nc(N3CCOCC3)c2CO1
COC(=O)c1ccc2c(c1)N(CC(=O)Nc1ccc(C)c(C)c1)C(=O)c1ccccc1S2
CC1=C(c2ccc(C)cc2)S(=O)(=O)NC1=NCCCN1CCN(c2cc(C)ccc2C)CC1
CCOc1ccccc1C(=O)NC1(C(F)(F)F)C(=O)Nc2c1c(=O)[nH]c(=O)n2-c1ccc(F)cc1 (stereo unspecified)
COc1ccc(C(=O)/C=C/c2ccc(OC3CSC3)cc2)cc1
CCOc1ccccc1C(=O)NCc1ccc2c(c1)CCN2C(=O)c1ccc(F)cc1
Cc1ccc(-c2nn(CCC(=O)Nc3ccc(OC(F)(F)F)cc3)c(=O)c3ccccc23)cc1
Cc1ccsc1/C=N/Nc1ccc(Cl)nn1
NC(=O)c1c(NC(=O)CSc2nc(N)cc(=O)[nH]2)sc2c1CCCC2
Cn1c(=O)oc2cc(S(=O)(=O)CCC(=O)NCCc3ccc(Cl)cc3)ccc21
CCOC(=O)c1c(C)[nH]c(CCC(=O)NCCCN2CCN(c3cccc(Cl)c3)CC2)c1C
Cc1cccc(C(C)C)c1NC(=O)C(NS(=O)(=O)c1cccc2nsnc12)c1ccccc1 (stereo unspecified)
CC(=O)Nc1ccc(NC(=O)COc2ccc(-c3ccccc3)cc2)cc1
NC(=O)c1ccc(NC(=O)COC(=O)C(Cc2ccccc2)NC(=O)c2ccccc2)cc1 (stereo unspecified)
CCc1nnc(NC(=O)Cc2cccs2)s1
O=C(CC1N=C2c3ccccc3N=C(SCc3ccc(F)cc3)N2C1=O)NCc1cccs1 (stereo unspecified)
CC(C)(C)c1ccc(S(=O)(=O)Nc2ccc(O)c(Sc3nc4ccccc4s3)c2)cc1
COc1ccc(C2CC(c3ccccc3)=NN2C(=O)COC(=O)COc2ccccc2)cc1 (stereo unspecified)
CCn1c2ccccc2c2cc(CN3CCN(Cc4cccc(Cl)c4)CC3)ccc21
CC1CCCN(c2csc3ccc(F)cc3c2=O)C1 (stereo unspecified)
O=C(c1ccc(C(F)(F)F)cc1)C1CCCN(C(=O)c2csnn2)C1 (stereo unspecified)
O=C(NNC(=O)c1cc2c(s1)CCCC2)c1ccccc1
CCn1cc2nc(SCc3ccccc3Cl)n(CCc3ccccc3)c(=O)c2n1
